Assay results as given in PubChem BioAssay (NCATS).
Results filed as inconclusive are left out. Calls of active or inactive are those of the source. The call rests on the fitted dose curve; in most records, active means well fitted cell-killing curve with a large enough effect; inconclusive means small, poorly fitted or top-dose-only effect, or effect the other way; inactive means no such curve, though single readings can be large or run the other way.
On the % scale 0 is the no-effect control and ±100 the full control effect; potency means the concentration at half of the fitted maximal effect.

Assay: Cell Viability qHTS for small molecule stabilizers of the endoplasmic reticulum resident proteome (AID 1508629);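 further: compound exposure about 46 h in total before the viability read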
Conditions: cell viability counter-screen, 100 nM thapsigargin for final 4 h
Description: Assay Provider: Brandon K. Harvey Ph.D.
National Institute on Drug Abuse, National Institutes of Health, Baltimore, MD
Endoplasmic reticulum (ER) dysregulation is associated with human pathologies including neurodegenerative, cardiovascular, muscular, and diabetic conditions. Maintenance of ER calcium is critical for functions of the ER and its depletion can lead to loss of ER resident proteins, in a process termed exodosis. Therapeutic compounds capable of attenuating the redistribution of ER proteins under pathological conditions may slow or stop disease progression. To identify such compounds, we performed a quantitative high-throughput screen (qHTS) using the SERCaMP assay, which monitors secretion of ER resident proteins triggered by calcium depletion.
SERCaMP was initially developed as a reporter of ER calcium homeostasis using a Gaussia luciferase with a modified signal peptide and carboxy-terminus (GLuc-SERCaMP), modifications that confer secretion of the reporter in response to ER calcium depletion (Henderson et al., 2014). The assay was used to screen 9,501 compounds, including a collection of drugs approved by the FDA (US), EMA (EU), NHI (Japan), and HC (Canada) regulatory agencies (Huang et al., 2011). Since the SERCaMP reporter reflects the exodosis phenomenon (Trychta et al., 2018a), compounds identified in the screen have the potential to prevent exodosis by different mechanisms such as stabilizing ER calcium or augmenting ERS retrieval.
1. Henderson, M.J., Wires, E.S., Trychta, K.A., Richie, C.T., and Harvey, B.K. (2014). SERCaMP: a carboxy-terminal protein modification that enables monitoring of ER calcium homeostasis. Mol Biol Cell 25, 2828-2839.
2. Huang, R., Southall, N., Wang, Y., Yasgar, A., Shinn, P., Jadhav, A., Nguyen, D.T., and Austin, C.P. (2011). The NCGC pharmaceutical collection: a comprehensive resource of clinically approved drugs enabling repurposing and chemical genomics. Sci Transl Med 3, 80ps16.
3. Trychta, K.A., Back, S., Henderson, M.J., and Harvey, B.K. (2018a). KDEL Receptors Are Differentially Regulated to Maintain the ER Proteome under Calcium Deficiency. Cell Rep 25, 1829-1840 e1826.
SEQUENCE No. (1, 2, 3, etc.); […] (e.g., Cells, Incubation, Reagent, etc.); VALUE and DESCRIPTION.
1; Reagent; 5 uL; 1000 SH-SY5Y cells per wells
3; Compound; 23 nL; Control inhibitor / compound library
5; Reagent; 100 nM; Thapsigargin
7; Reagent; 5 uL; CellTiter-Glo (Promega)
8; Time; 10 min; room temperature
9; Detection; Luminescence; ViewLux imaging system
NOTES (numbers refer to sequence above)
1; SH-SY5Y human neuroblastoma cells stably expressing GLuc-SERCaMP (SH-SY5Y-GLuc-ASARTDL) cells were seeded in 1,536 well white tissue culture treated plates (Corning, Cat# 7464) in DMEM-high glucose-sodium pyruvate (ThermoFisher Scientific, Cat #10569) supplemented with 10% bovine growth serum (Hyclone), 10 U/ml penicillin (Gibco), 10 ug/ml streptomycin (Gibco), and 20 mM HEPES.
2; Assay plates were incubated for 5 hr at 37C in a humidified incubator containing 5% CO2.
3; qHTS libraries (23 nl, final concentrations of 1.53 uM, 7.67 uM, 38.3 uM) or controls (neutral control: DMSO, positive control: dantrolene) were added using a Kalypsis pin-tool Robotic System equipped with 1536 pinheads.
4; Cells were then incubated for 42 hours at 37C, 5% CO2.
5; Thapsigargin was added at 100 nM to deplete ER calcium stores.
6; Cells were incubated for 4 hr (37C, 5% CO2).
7; Cell viability was measured using the CellTiter-Glo Luminescent Cell Viability Assay (Promega). Briefly, an equal volume of reagent was added to each well. Plates were rotated for 2 min.
8; Assay plates were incubated for 10 min at room temperature.
9; Luminescence was measured using a ViewLux CCD imaging system (Perkin Elmer) equipped with clear filters.
With `COc1cccc(CCc2ccccc2OCC[C@@H]2C[C@@H](O)CN2C)c1` the Potency was 15.8 µM (active). For `S=C(Nc1ccccc1)Nc1nccs1`, the max response was -3.94% (inactive). In the case of `O=C(O)C1NCCN(C(=O)c2ccc3c(ccc4ccccc43)c2)C1C(=O)O` (stereo unspecified), the max response was 28.7% (inactive). For `CS(=O)(=O)CCNCc1nc(-c2ccc3ncnc(Nc4ccc(OCc5cccc(F)c5)c(Cl)c4)c3c2)cs1`, the Potency was 15.8 µM (active). With `COc1ccc(NS(=O)(=O)c2ccc(I)cc2)cc1N1CCN(C)CC1` the max response was -15.1% (inactive). With `O=C1c2ccccc2C(=O)c2c(NCCc3ccc(O)cc3)ccc(NCCc3ccc(O)cc3)c21` the max response was -20.2% (inactive). For `CN1CCN(C2=Cc3ccccc3Oc3ccc(Cl)cc32)CC1`, the max response was 13.7% (inactive). For `CN(Cc1ccccc1)C(=O)[C@H](Cc1ccc2ccccc2c1)NC(=O)[C@@H]1CCCN1C(=O)Nc1ccccc1[N+](=O)[O-]`, the max response was 12.2% (inactive). With `NC(=NC1C2CC3CC(C2)CC1C3)Nc1ccc(I)cc1` (stereo unspecified) the Potency was 12.6 µM (active). In the case of `COc1ccc(/C=C\C(=O)Nc2ccccc2C(=O)O)cc1OC`, the max response was -9.06% (inactive). For `CN1C[C@H](C(=O)N[C@]2(C)O[C@@]3(O)[C@H]4CCCN4C(=O)[C@H](Cc4ccccc4)N3C2=O)C[C@H]2c3cccc4[nH]cc(c34)C[C@@H]21`, the max response was 18% (inactive). For `C[C@@H]([C@H](O)c1ccc(O)cc1)N1CCC(Cc2ccccc2)CC1`, the max response was -8.82% (inactive). For `CN(C)C1CCc2[nH]c3ccc(NC(=O)c4ccc(F)cc4)cc3c2C1` (stereo unspecified), the max response was -26.6% (inactive). With `NCCOB(c1ccccc1)c1ccccc1` the max response was 2.88% (inactive). In the case of `O=Nc1c(-c2c(O)[nH]c3ccccc23)[nH]c2ccccc12`, the max response was -10.5% (inactive). For `CC(C)ON(C(C(=O)NO)C(C)C)S(=O)(=O)c1ccc(-c2ccccc2)cc1` (stereo unspecified), the Potency was 12.6 µM (active). With `C[C@]12CC3CC(N)(C1)C[C@@](C)(C3)C2` the max response was -0.737% (inactive). With `N=C(N)SCCN=C(N)N` the max response was -2.13% (inactive). For `CC(C)C[C@H]1C(=O)N2CCC[C@@H]2[C@]2(O)O[C@](NC(=O)[C@@H]3C=C4c5cccc6[nH]c(Br)c(c56)C[C@H]4N(C)C3)(C(C)C)C(=O)N12`, the max response was -14.6% (inactive). With `CN(C)c1ccc(/C=C2/C(=O)Nc3ccccc32)cc1` the max response was 8.84% (inactive). For `N#Cc1cc2c(OCC(O)CN3CCN(C(c4ccccc4)c4ccccc4)CC3)cccc2[nH]1` (stereo unspecified), the max response was 3.24% (inactive).
